# Measurements as given in article PMC11062922 (Nature Chemical Biology, 2023).
# Read-outs that look alike come from different tables or passages of the source.
# Key:
# CDKL5 = system: CDKL5; design: species or system human, MV4-11 + K-562 + COLO205 + SK-N-BE2 + OVCAR-8; conditions: read-out: apparent Kd, n = 1
# MTHFD1 = system: MTHFD1; design: species or system human, MV4-11 + K-562 + COLO205 + SK-N-BE2 + OVCAR-8; conditions: read-out: apparent Kd; compound concentrations:100 nM and 1000 nM (sheet 'Samples'); n = 1
# PLK1 = system: PLK1; design: species or system human, MV4-11 + K-562 + COLO205 + SK-N-BE2 + OVCAR-8; conditions: read-out: apparent Kd; compound concentrations: 100 nM and 1000 nM (sheet 'Samples'), CATDS: 0.37737970121019898; n = 1
# CDK7 = system: CDK7; design: species or system human, MV4-11 + K-562 + COLO205 + SK-N-BE2 + OVCAR-8; conditions: read-out: apparent Kd; compound concentrations: 100 nM and 1000 nM (sheet 'Samples'), CATDS: 8.4335056049156601E-2; n = 1
# EPHA5 = system: EPHA5; design: species or system human, MV4-11 + K-562 + COLO205 + SK-N-BE2 + OVCAR-8; conditions: read-out: apparent Kd; compound concentrations: 100 nM and 1000 nM (sheet 'Samples'), CATDS: 7.2696381065974702E-2; n = 1
# EPHB4 = system: EPHB4; design: species or system human, MV4-11 + K-562 + COLO205 + SK-N-BE2 + OVCAR-8; conditions: read-out: apparent Kd; compound concentrations: 100 nM and 1000 nM (sheet 'Samples'), CATDS: 7.5541211933236804E-2; n = 1
# ERCC2 = system: ERCC2; design: species or system human, MV4-11 + K-562 + COLO205 + SK-N-BE2 + OVCAR-8; conditions: read-out: apparent Kd; compound concentrations: 100 nM and 1000 nM (sheet 'Samples'), CATDS: 9.6102785253179598E-2; n = 1
# FER = system: FER; design: species or system human, MV4-11 + K-562 + COLO205 + SK-N-BE2 + OVCAR-8; conditions: read-out: apparent Kd; compound concentrations: 100 nM and 1000 nM (sheet 'Samples'), CATDS: 7.77606230380051E-2; n = 1
# GAK = system: GAK; design: species or system human, MV4-11 + K-562 + COLO205 + SK-N-BE2 + OVCAR-8; conditions: read-out: apparent Kd; compound concentrations: 100 nM and 1000 nM (sheet 'Samples'), CATDS: 7.8204164782115004E-2; n = 1
# GSK3A = system: GSK3A; design: species or system human, MV4-11 + K-562 + COLO205 + SK-N-BE2 + OVCAR-8; conditions: read-out: apparent Kd, compound concentrations: 100 nM and 1000 nM (sheet 'Samples'), n = 1
# PIK3C3 = system: PIK3C3; design: species or system human, MV4-11 + K-562 + COLO205 + SK-N-BE2 + OVCAR-8; conditions: read-out: apparent Kd; compound concentrations: 100 nM and 1000 nM (sheet 'Samples'), CATDS: 0.106578843558364; n = 1
# PIK3CB = system: PIK3CB; design: species or system human, MV4-11 + K-562 + COLO205 + SK-N-BE2 + OVCAR-8; conditions: read-out: apparent Kd; compound concentrations: 100 nM and 1000 nM (sheet 'Samples'), CATDS: 0.68027770173125801; n = 1
# TNK1 = system: TNK1; design: species or system human, MV4-11 + K-562 + COLO205 + SK-N-BE2 + OVCAR-8; conditions: read-out: apparent Kd; compound concentrations: 100 nM and 1000 nM (sheet 'Samples'), CATDS: 9.2477692433592898E-2; n = 1
# TNK2 = system: TNK2; design: species or system human, MV4-11 + K-562 + COLO205 + SK-N-BE2 + OVCAR-8; conditions: read-out: apparent Kd; compound concentrations: 100 nM and 1000 nM (sheet 'Samples'), CATDS: 8.9325991753534395E-2; n = 1
# CLK1 = system: CLK1; design: species or system human, MV4-11 + K-562 + COLO205 + SK-N-BE2 + OVCAR-8; conditions: read-out: apparent Kd; compound concentrations: 100 nM and 1000 nM (sheet 'Samples'), CATDS: 0.119262646968794; n = 1
# CLK4 = system: CLK4; design: species or system human, MV4-11 + K-562 + COLO205 + SK-N-BE2 + OVCAR-8; conditions: read-out: apparent Kd; compound concentrations: 100 nM and 1000 nM (sheet 'Samples'), CATDS: 0.13099506977266501; n = 1
# ERN2 = system: ERN2; design: species or system human, MV4-11 + K-562 + COLO205 + SK-N-BE2 + OVCAR-8; conditions: read-out: apparent Kd; compound concentrations: 100 nM and 1000 nM (sheet 'Samples'), CATDS: 0.122228474485695; n = 1
# GSK3B = system: GSK3B; design: species or system human, MV4-11 + K-562 + COLO205 + SK-N-BE2 + OVCAR-8; conditions: read-out: apparent Kd; compound concentrations: 100 nM and 1000 nM (sheet 'Samples'), CATDS: 0.15136404639572901; n = 1
# PAK4 = system: PAK4; design: species or system human, MV4-11 + K-562 + COLO205 + SK-N-BE2 + OVCAR-8; conditions: read-out: apparent Kd; compound concentrations: 100 nM and 1000 nM (sheet 'Samples'), CATDS: 0.121686694160256; n = 1
# Q6ZSR9 = Q6ZSR9 (human, UniProt Q6ZSR9); design: species or system MV4-11 + K-562 + COLO205 + SK-N-BE2 + OVCAR-8; conditions: read-out: apparent Kd; compound concentrations: 100 nM and 1000 nM (sheet 'Samples'), CATDS: 0.110463614954163; n = 1
# Q6ZSR9, sequence (Q6ZSR9 whole entry, looked up): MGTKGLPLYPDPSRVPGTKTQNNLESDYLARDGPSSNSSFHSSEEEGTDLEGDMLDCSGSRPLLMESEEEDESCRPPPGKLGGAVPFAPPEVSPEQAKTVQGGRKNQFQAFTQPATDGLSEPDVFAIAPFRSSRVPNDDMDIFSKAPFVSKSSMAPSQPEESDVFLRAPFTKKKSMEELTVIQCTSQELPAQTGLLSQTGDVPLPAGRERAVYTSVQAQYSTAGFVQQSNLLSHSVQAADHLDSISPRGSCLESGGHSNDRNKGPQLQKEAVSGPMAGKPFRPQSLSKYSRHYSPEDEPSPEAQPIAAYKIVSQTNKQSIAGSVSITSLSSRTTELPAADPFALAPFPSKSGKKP
# MAPK11 = system: MAPK11; design: species or system human, MV4-11 + K-562 + COLO205 + SK-N-BE2 + OVCAR-8; conditions: read-out: apparent Kd; compound concentrations: 100 nM and 1000 nM (sheet 'Samples'), CATDS: 0.67677633408210103; n = 1
# MAPK14 = system: MAPK14; design: species or system human, MV4-11 + K-562 + COLO205 + SK-N-BE2 + OVCAR-8; conditions: read-out: apparent Kd, compound concentrations: 100 nM and 1000 nM (sheet 'Samples'), n = 1
# MAPKAPK2 = system: MAPKAPK2; design: species or system human, MV4-11 + K-562 + COLO205 + SK-N-BE2 + OVCAR-8; conditions: read-out: apparent Kd, compound concentrations: 100 nM and 1000 nM (sheet 'Samples'), n = 1
# CDK6 = system: CDK6; design: species or system human, MV4-11 + K-562 + COLO205 + SK-N-BE2 + OVCAR-8; conditions: read-out: apparent Kd; compound concentrations:100 nM and 1000 nM (sheet 'Samples'); n = 1
# CIT = system: CIT; design: species or system human, MV4-11 + K-562 + COLO205 + SK-N-BE2 + OVCAR-8; conditions: read-out: apparent Kd; compound concentrations: 100 nM and 1000 nM (sheet 'Samples'), CATDS: 7.9772232901770906E-2; n = 1
# CSNK1A1 = system: CSNK1A1; design: species or system human, MV4-11 + K-562 + COLO205 + SK-N-BE2 + OVCAR-8; conditions: read-out: apparent Kd; compound concentrations: 100 nM and 1000 nM (sheet 'Samples'), CATDS: 5.74682899523659E-2; n = 1
# CSNK1D = system: CSNK1D; design: species or system human, MV4-11 + K-562 + COLO205 + SK-N-BE2 + OVCAR-8; conditions: read-out: apparent Kd; compound concentrations: 100 nM and 1000 nM (sheet 'Samples'), CATDS: 0.160108926806518; n = 1
# CSNK1E = system: CSNK1E; design: species or system human, MV4-11 + K-562 + COLO205 + SK-N-BE2 + OVCAR-8; conditions: read-out: apparent Kd; compound concentrations: 100 nM and 1000 nM (sheet 'Samples'), CATDS: 0.10532594591196801; n = 1
# DDR1 = system: DDR1; design: species or system human, MV4-11 + K-562 + COLO205 + SK-N-BE2 + OVCAR-8; conditions: read-out: apparent Kd; compound concentrations: 100 nM and 1000 nM (sheet 'Samples'), CATDS: 7.6072029759196497E-2; n = 1
# DDR2 = system: DDR2; design: species or system human, MV4-11 + K-562 + COLO205 + SK-N-BE2 + OVCAR-8; conditions: read-out: apparent Kd; compound concentrations: 100 nM and 1000 nM (sheet 'Samples'), CATDS: 5.6437798094111098E-2; n = 1
# MAPK10 = system: MAPK10; design: species or system human, MV4-11 + K-562 + COLO205 + SK-N-BE2 + OVCAR-8; conditions: read-out: apparent Kd; compound concentrations: 100 nM and 1000 nM (sheet 'Samples'), CATDS: 4.9775918057440499E-2; n = 1
# MAPK9 = system: MAPK9; design: species or system human, MV4-11 + K-562 + COLO205 + SK-N-BE2 + OVCAR-8; conditions: read-out: apparent Kd; compound concentrations: 100 nM and 1000 nM (sheet 'Samples'), CATDS: 6.3726988892981506E-2; n = 1
# NLK = system: NLK; design: species or system human, MV4-11 + K-562 + COLO205 + SK-N-BE2 + OVCAR-8; conditions: read-out: apparent Kd; compound concentrations: 100 nM and 1000 nM (sheet 'Samples'), CATDS: 9.0409575218607804E-2; n = 1
# RIPK2 = system: RIPK2; design: species or system human, MV4-11 + K-562 + COLO205 + SK-N-BE2 + OVCAR-8; conditions: read-out: apparent Kd; compound concentrations: 100 nM and 1000 nM (sheet 'Samples'), CATDS: 0.128634977422559; n = 1
structure (smiles),measurement,setting,value
COc1cc2ncn(-c3cc(OCc4ccccc4C(F)(F)F)c(C(N)=O)s3)c2cc1OC [GW843682X],potency estimated from few doses,CDKL5; compound concentrations:100 nM and 1000 nM (sheet 'Samples'),2330 nM
same,potency estimated from few doses,MTHFD1,1710 nM
same,potency estimated from few doses,PLK1,1400 nM
O=c1cc(N2CCOCC2)nc2n(Cc3cccc(Cl)c3Cl)ccn12 [GSK2286295A],potency estimated from few doses,CDK7,923 nM
same,potency estimated from few doses,EPHA5,1360 nM
same,potency estimated from few doses,EPHB4,1220 nM
same,potency estimated from few doses,ERCC2,687 nM
same,potency estimated from few doses,FER,1130 nM
same,potency estimated from few doses,GAK,1110 nM
same,potency estimated from few doses,GSK3A; CATDS: 7.5555777377750599E-2,1220 nM
same,potency estimated from few doses,PIK3C3,554 nM
same,potency estimated from few doses,PIK3CB,21.8 nM
same,potency estimated from few doses,TNK1,747 nM
same,potency estimated from few doses,TNK2,807 nM
Cn1cc(C2=C(c3cn(C)c4c([N+](=O)[O-])cccc34)C(=O)NC2=O)c2ccccc21 [RO0317452-000],potency estimated from few doses,"CDKL5; compound concentrations: 100 nM and 1000 nM (sheet 'Samples'), CATDS: 0.10582240505262699",2010 nM
same,potency estimated from few doses,CLK1,1520 nM
same,potency estimated from few doses,CLK4,1260 nM
same,potency estimated from few doses,ERN2,1450 nM
same,potency estimated from few doses,GSK3A; CATDS: 0.15449009445540701,933 nM
same,potency estimated from few doses,GSK3B,967 nM
same,potency estimated from few doses,PAK4,1460 nM
same,potency estimated from few doses,Q6ZSR9,1810 nM
Cl.Nc1c(C(=O)c2cccc(-c3ccncc3)c2)cnn1-c1ccc(F)cc1F [RO1166300-001],potency estimated from few doses,"CDKL5; compound concentrations: 100 nM and 1000 nM (sheet 'Samples'), CATDS: 0.17547829897004599",1830 nM
same,potency estimated from few doses,MAPK11,82.3 nM
same,potency estimated from few doses,MAPK14; CATDS: 0.205012911986655,1060 nM
same,potency estimated from few doses,MAPKAPK2; CATDS: 0.2534240729319,584 nM
COc1cc(C)c(N(C)C(=O)CN(C)C)cc1Nc1nc(Nc2cccc(F)c2C(N)=O)c2cc[nH]c2n1 [GSK2219385_KCGS],potency estimated from few doses,CDK6,1850 nM
Nc1nccc(-c2c(-c3ccc(F)cc3)ncn2C2CCN(CC(F)(F)F)CC2)n1 [SB-236560],potency estimated from few doses,CIT,168 nM
same,potency estimated from few doses,CSNK1A1,514 nM
same,potency estimated from few doses,CSNK1D,41.3 nM
same,potency estimated from few doses,CSNK1E,87.7 nM
same,potency estimated from few doses,DDR1,191 nM
same,potency estimated from few doses,DDR2,559 nM
same,potency estimated from few doses,MAPK10,1150 nM
same,potency estimated from few doses,MAPK14; CATDS: 0.14251472882722499,50 nM
same,potency estimated from few doses,MAPK9,338 nM
same,potency estimated from few doses,MAPKAPK2; CATDS: 0.17165135235048001,37.1 nM
same,potency estimated from few doses,NLK,123 nM
same,potency estimated from few doses,RIPK2,59.8 nM
